GLS inh: glutaminase GLS (human) inhibition | Potency, µM (top dose mostly 45.5 µM), hits mostly inhibitors | 410,000 compounds, 0.21% hits | GLS enzymatic activity, qHTS titration | O94925 | AID 624170
Target sequence (O94925 whole entry, looked up): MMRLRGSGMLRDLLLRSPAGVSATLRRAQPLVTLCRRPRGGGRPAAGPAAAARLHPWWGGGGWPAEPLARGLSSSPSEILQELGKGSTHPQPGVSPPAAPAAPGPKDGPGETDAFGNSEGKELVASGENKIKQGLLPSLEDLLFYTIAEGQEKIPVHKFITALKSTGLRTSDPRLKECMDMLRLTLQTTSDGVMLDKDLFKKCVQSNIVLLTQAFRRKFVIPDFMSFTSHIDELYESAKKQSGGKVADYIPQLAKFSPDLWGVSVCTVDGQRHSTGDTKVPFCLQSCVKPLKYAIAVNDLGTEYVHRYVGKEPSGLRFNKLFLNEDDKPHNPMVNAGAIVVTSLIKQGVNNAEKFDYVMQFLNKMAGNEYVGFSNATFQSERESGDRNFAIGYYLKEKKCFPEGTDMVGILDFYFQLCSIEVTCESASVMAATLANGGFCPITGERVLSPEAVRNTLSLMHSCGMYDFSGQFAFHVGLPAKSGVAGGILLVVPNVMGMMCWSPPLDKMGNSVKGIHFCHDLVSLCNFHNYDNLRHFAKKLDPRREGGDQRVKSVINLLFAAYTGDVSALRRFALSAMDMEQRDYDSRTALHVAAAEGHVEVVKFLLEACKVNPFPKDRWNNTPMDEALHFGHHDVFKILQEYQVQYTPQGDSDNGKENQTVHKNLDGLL
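Read-out is an Amplex red fluorescence increase coupled through glutamate oxidase and HRP, measured before and after 30 min room-temperature incubation. hKGA is in 45 mM KH2PO4 (pH 8.2) with 0.02% Tween-20; glutamine added as 1mM solution.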
VDR inh: blocks the human vitamin D receptor | Potency, µM, actives largely listed as inhibitors | AID 504847 | VDR-SRC2-3 peptide fluorescence polarization, 2 h | P11473 | 400,000 compounds, 0.93% hits
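Fluorescence polarization assay measuring small-molecule disruption of VDR binding to the coregulator peptide SRC2-3. Compounds were pin-transferred (23 nl) into the reagent mix and incubated 2 h at room temperature before reading.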
PKM2 activator: PKM2 (human) enzyme activation; P14618; AID 1631; 260,000 compounds, 0.34% hits; Potency, µM (highest dose often 57.5 µM), most hits filed as activators; purified PKM2, Kinase-Glo ATP luminescence, activation; response scale: 0% is enzyme alone, no compound; also: nearly all actives have a fitted effect of over 55% in size
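Kinase-Glo luminescence reports ATP generated from ADP (0.1 mM) and PEP (0.5 mM) by purified hPK-M2 after 1 h at room temperature, pH 7.2 imidazole buffer; intermediate enzyme activity allows detecting inhibitors and activators.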
KAT2A inh: inhibitors of human GCN5L2 histone acetyltransferase. Potency, µM (top dose mostly 58.9 µM), hits mostly inhibitors. 390,000 compounds, 0.21% hits. AID 504327. GCN5L2 HAT assay, ThioGlo1 CoA-SH fluorescence. Q92830
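Fluorescence readout, Ex340nm/Em540nm: ThioGlo1 (50uM final) reacts with free CoA thiol released as 20nM GCN5L2 acetylates H3(1-25) peptide (75uM) using acetyl-CoA (70uM). Compound and enzyme sat 15 min beforehand; 20 min room-temperature reaction.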
Mito fusion act: inhibitors of mitochondrial division or activators of mitochondrial fusion | S. cerevisiae fusion-defective mutant growth rescue, CellTiterGlo 48 h | Potency, µM (highest dose often 46.1 µM), hits mostly activators | 320,000 compounds, 0.23% hits; also: nearly all actives have a fitted effect of over 45% in size
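Read-out: ATP-based luminescence (CellTiterGlo, 10 min ambient) reporting growth of fusion-defective ts yeast after 48 hours at 37C on glycerol/ethanol YPEG medium in the presence of compound.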
PLK1 PBD inh: PLK1 (human) polo-box domain binding inhibition | P53350 | Plk1 PBD binding of FITC phosphopeptide, fluorescence polarization | Potency, µM, hits mostly inhibitors | 360,000 compounds, 2.8% hits | AID 720504; also: series mostly up to about 57 µM; nearly all actives have a fitted effect of over 65% in size
USP1 UbRho: validation of human USP1/UAF1 inhibitors | Potency, µM (series often up to 56.8 µM), actives largely listed as inhibitors | 50 compounds, 50% hits | Ub-Rhodamine cleavage, fluorescence kinetic read | shares compounds with VDR inh
VDR confirm: confirmation of human vitamin D receptor inhibitors; Potency, µM, hits mostly inhibitors; shares compounds with VDR inh; VDR-coactivator inhibition assay, qHTS confirmation; AID 602199; 840 compounds, 89% hits
VDR FP: confirmation of human VDR-coactivator binding inhibitors, fluorescein label | Potency, µM (top dose mostly 57.1 µM), most hits filed as inhibitors | 840 compounds, 48% hits | shares compounds with VDR inh | VDR-coactivator binding, fluorescein fluorescence polarization
VDR bla: confirmation of human vitamin D receptor inhibitors in reporter cells; shares compounds with VDR inh; VDR beta-lactamase reporter cells, FRET ratio; cells co-treated with VDR agonist LG190178; Potency, µM (titrated, usually from 46.1 µM), actives largely listed as inhibitors; 840 compounds, 23% hits; AID 602202
VDR cytotox: cell toxicity, VDR inhibitor hit counter-screen | shares compounds with VDR inh | cytotoxicity counter-screen, cell viability, qHTS | Potency, µM (doses to about 48.3 µM), usual class: cytotoxic | 840 compounds, 18% hits; also: nearly all actives have a fitted effect of over 75% in size
TbPYK inh: Trypanosoma brucei pyruvate kinase inhibition, cherry-pick confirmation; shares compounds with PLK1 PBD inh; recombinant TbPYK, Kinase-Glo ATP luminescence; Potency, µM (top dose mostly 76.9 µM), most hits filed as inhibitors; 890 compounds, 67% hits; AID 720569; also: nearly all actives have a fitted effect of over 70% in size
TbPYK orthogonal: TbPYK inhibition, orthogonal confirmation; Potency, µM (top dose mostly 76.9 µM), most hits filed as inhibitors; recombinant TbPYK, ADP-Glo luminescence, 60 min; AID 720584; 890 compounds, 62% hits; shares compounds with PLK1 PBD inh; also: nearly all actives have a fitted effect of over 75% in size
A number is an active result; i = inactive; ? = inconclusive; nt = not tested or not shown. Sampled rows, rich in hits. Any-hit rate of the full collection: about 3.4%. Calls follow the shape of the dose curve; as a rule, active = well fitted curve in the direction sought with a large enough effect; inconclusive = small, poorly fitted or top-dose-only effect, or another doubt; inactive = no such curve, though single readings can be large; an effect the other way counts as inactive or inconclusive.

SMILES | GLS inh | VDR inh | PKM2 activator | KAT2A inh | Mito fusion act | PLK1 PBD inh | VDR confirm | VDR FP | VDR bla | VDR cytotox | others
CC(C)CCC(=O)OC1CCC2C3CCC4=CC(=O)CC[C@]4(C)C3CC[C@]12C (some centres undefined) | i | ? | nt | nt | nt | nt | nt | nt | nt | nt
CC[C@H](C)[C@H](NC(=O)[C@@H](N)Cc1ccc(O)cc1)C(=O)NCC(=O)N[C@@H](CO)C(=O)N[C@@H](CCCN=C(N)N)C(N)=O | nt | i | nt | i | nt | nt | nt | nt | nt | nt
O=S(=O)(/C(=C\c1ccc(C(F)(F)F)cc1)c1nc2ccccc2[nH]1)c1ccccc1 | i | 14µM | nt | nt | nt | i | 2.7 | ? | 5.2µM | ?
CCCCn1c(O)c(C(=O)/C=C/c2ccc3c(c2)OCO3)c(=O)[nH]c1=O | i | ? | i | i | i | i | 11 | ? | ? | i
COC(=O)C1C=C2c3cccc4[nH]cc(c34)CC2N(C)C1 (centres undefined) | nt | nt | i | i | i | nt | nt | nt | nt | nt
COc1cc(NS(=O)(=O)c2ccc(NC(=S)NC(=O)CC(C)C)cc2)nc(OC)n1 | i | i | i | i | i | ? | nt | nt | nt | nt
O=C1C(=O)c2ccccc2-c2ccccc21 | i | 10µM | i | i | i | i | 6 | 3.2µM | 3.7µM | 1.8µM
CCN1C[C@]2(COC(=O)c3ccccc3N3C(=O)CC(C)C3=O)CC[C@H](OC)[C@@]34C5C[C@@H]6[C@@H](OC)C[C@@](O)(C5[C@H]6OC)[C@](O)([C@@H](OC)C23)[C@@H]14 (some centres undefined) | nt | i | nt | i | nt | nt | nt | nt | nt | nt
CCOC(=O)[C@]12Cc3cc(Cl)ccc3[C@H]1N(Cc1ccccc1)C(=O)c1ccccc12 | i | i | nt | nt | nt | i | nt | nt | nt | nt
O=[N+]([O-])/C=C/c1cn(Cc2ccc(Cl)cc2)c2ccccc12 | i | 25µM | i | i | i | i | 11 | ? | ? | ?
Cc1c(CC(=O)N2C[C@H]3C[C@@H](C2)c2cccc(=O)n2C3)c(=O)oc2cc(O)c(Cl)cc12 | i | i | i | 20µM | i | i | nt | nt | nt | nt
Cc1nn(Cc2ccccc2)c(C)c1C=C1C(=O)NC(=S)NC1=O | i | 25µM | i | i | i | 15µM | 9.5 | ? | ? | i | TbPYK inh=6.3µM;TbPYK orthogonal=?
O=C1NC(=S)NC(=O)C1=Cc1ccc(OCC(=O)N2CCCC2)cc1 | ? | 45µM | i | i | i | 15µM | 13 | 14µM | i | i
CCC1OC(=O)CC(O)C(C)[C@@H](O[C@@H]2OC(C)[C@H](O[C@@H]3C[C@@](C)(O)C(O)C(C)O3)C(N(C)C)C2O)[C@H](CC=O)CC(C)C(=O)/C=C/C(C)=C/[C@@H]1COC1OC(C)C(O)C(OC)[C@@H]1OC (some centres undefined) | i | i | nt | i | nt | nt | nt | nt | nt | nt
NC1CCCC[C@@H]1N (some centres undefined) | nt | i | nt | i | nt | nt | nt | nt | nt | nt
O=C(O)CC1OCC=C2CN3CCC45c6ccccc6NC4C1C2CC35 (centres undefined) | i | i | i | i | i | i | nt | nt | nt | nt
COc1ccc(-n2c(=S)[nH]c3c(sc(=S)n3-c3ccccc3)c2=O)c(OC)c1 | i | 35µM | i | i | i | 2.4µM | 3.4 | ? | i | i
O=C(O)c1ccc[nH]c1=S | ? | i | i | i | i | ? | nt | nt | nt | nt
O=C1C=CC[C@@H]2[C@H]3CCCN4CCC[C@@H](CN12)[C@@H]34 | nt | i | nt | nt | nt | nt | nt | nt | nt | nt
CCCCCCCn1c(=O)c(C(=O)Nc2cnccn2)c(O)c2ccccc21 | i | i | i | i | i | i | nt | nt | nt | nt
C[C@H]1O[C@@H](O[C@H]2[C@@H](O)C[C@H](O[C@H]3[C@@H](O)C[C@H](O[C@H]4CC[C@]5(C)C6CC[C@]7(C)[C@@H](C8=CC(=O)OC8)CC[C@]7(O)C6CC[C@@H]5C4)O[C@@H]3C)O[C@@H]2C)C[C@H](O)[C@@H]1O (some centres undefined) | nt | i | nt | i | nt | nt | nt | nt | nt | nt
C[C@]12C/C(=C/O)C(=O)C[C@@H]1CC[C@@H]1[C@@H]2CC[C@@]2(C)[C@H]1CC[C@]2(C)O | i | ? | nt | i | nt | nt | nt | nt | nt | nt
CCOP(=S)(OCC)Oc1cc(C)nc(N(CC)CC)n1 | nt | ? | nt | i | nt | nt | nt | nt | nt | nt
CCc1ccc(C(=O)NN(C(=O)c2cc(C)cc(C)c2)C(C)(C)C)cc1 | nt | nt | i | nt | nt | nt | nt | nt | nt | nt
C[C@H]1COC2=C1C(=O)C(=O)c1c2ccc2c1CCCC2(C)C | i | 11µM | i | ? | i | 27µM | 20 | 25µM | i | i
SMILES | GLS inh | VDR inh | PKM2 activator | KAT2A inh | Mito fusion act | PLK1 PBD inh | VDR confirm | VDR FP | VDR bla | VDR cytotox | others
O=C1NC(=O)N(Cc2ccc(F)cc2)C(=O)/C1=C/c1cccs1 | i | 50µM | ? | i | i | 0.75µM | 12 | ? | i | i
CN1CCCC2(CCN(C(=O)Oc3ccccc3)CC2)C1 | nt | i | nt | i | nt | nt | nt | nt | nt | nt
Cc1ccccc1N1C(=O)NC(=O)/C(=C\c2cnn(-c3ccccc3)c2)C1=O | ? | 50µM | ? | i | i | 4.7µM | 11 | ? | i | i
O=C1NC(=O)C(=Cc2ccc(Sc3ccccc3)o2)C(=O)N1 | ? | 40µM | 20µM | i | i | 0.67µM | 11 | ? | ? | ? | TbPYK inh=32µM;TbPYK orthogonal=35µM
CCOC(=O)c1c(NS(=O)(=O)c2ccccc2)n(CCCOC)c2nc3ccccc3nc12 | i | ? | i | 22µM | i | i | 2.5 | 2.2µM | i | i
Cc1ccc(N2C(=O)NC(=O)/C(=C\c3cc(C)n(-c4ccc(C(=O)O)cc4)c3C)C2=O)cc1 | i | i | nt | i | i | ? | nt | nt | nt | nt
O=C(/C=C/c1ccc2c(c1)OCO2)c1c(O)n(CCC2=CCCCC2)c(=O)[nH]c1=O | i | ? | i | i | i | ? | 5.6 | ? | 21µM | i
CC(O)CN1CCN(CC(=O)[O-])CCN(CC(=O)[O-])CCN(CC(=O)[O-])CC1.[Gd+3] (centres undefined) | i | nt | nt | nt | nt | nt | nt | nt | nt | nt
CC(=O)CC(c1ccc(O)cc1)c1c(O)c2ccccc2oc1=O (centres undefined) | nt | i | nt | i | nt | nt | nt | nt | nt | nt
O=C1NC(=O)C(=Cc2ccc(-c3ccc(S(=O)(=O)N4CCOCC4)cc3)o2)C(=O)N1 | i | 22µM | i | i | i | 2.7µM | 19 | ? | i | i
CCCCC/C=C\C=C\[C@H](CCCCCCCC(=O)O)OO | nt | i | nt | i | nt | nt | nt | nt | nt | nt
CC1COC2=C1C(=O)C(=O)c1c2ccc2c1CCCC2(C)C (centres undefined) | nt | 7.1µM | nt | 28µM | nt | nt | ? | 14µM | i | i
